# Source: PubChem BioAssay (NCATS)
# Values joined by “and” are separate entries in the source; they are usually repeats but may differ in a detail not shown here. Identical values can stand only once. Inconclusive results are not listed. Unmarked numbers belong to inactive results. Active and inactive are the calls of the source. Calls come from the whole dose curve; as a rule, active = well fitted inhibition curve with a large enough effect; inconclusive = small, poorly fitted or top-dose-only effect; inactive = flat fitted curve, though single readings scatter. Non-standard residues stand in square brackets, D forms with d. Residues, ends and D or L forms follow the SMILES beside them. Orn = NCCC[C@H](N)C(=O)O
# Tests used:
# [1] = tested on: KB-3-1; experiment: Cytotoxic Profiling of Annotated Libraries Using Quantitative High-Throughput Screening (AID 1296008); conditions: Five cell lines viability, CellTiter-Glo ATP luminescence, 48-72 h; max response: hits give low values; for max response: % is set by controls: 0 for no effect and ±100 for the full control effect
# Method in brief: (§1)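 Compounds were pin-transferred onto cells and incubated 48 or 72 hr at 37 degree Celsius, 95% humidity. CellTiter-Glo was added, plates sat 10 min at room temperature, then ATP-coupled luminescence was imaged as the viability read-out.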
# [2] = tested on: HEK293; experiment: as above; conditions: Five cell lines viability, CellTiter-Glo ATP luminescence, 48-72 h; max response: hits give low values
# Method in brief: as §1
# [3] = tested on: HaCat; experiment: as above; conditions: Five cell lines viability, CellTiter-Glo ATP luminescence, 48-72 h; max response: hits give low values
# Method in brief: as §1
# [4] = tested on: NIH3T3; experiment: as above; conditions: Five cell lines viability, CellTiter-Glo ATP luminescence, 48-72 h; max response: hits give low values
# Method in brief: as §1
# [5] = tested on: HEK293T; experiment: qHTS assay to identify novel small-molecules to repurpose for Merkel cell carcinoma treatment (AID 1296009); conditions: MCC and control cell lines, CellTiter-Glo viability, 72 h; series mostly up to 44.8 µM
# Method in brief: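 Luminescence from CellTiter-Glo, read 10 min after addition at room temperature, reported viability following a 72 hr, 37 degree celsius treatment with NPC or MIPE compounds in titration; values normalized to plate controls.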
# [6] = tested on: CRL-7250; experiment: Cytotoxic Profiling of Annotated Libraries Using Quantitative High-Throughput Screening (AID 1296008); conditions: Five cell lines viability, CellTiter-Glo ATP luminescence, 48-72 h; max response: hits give low values; for max response: % is set by controls: 0 for no effect and ±100 for the full control effect
# Method in brief: as §1
# Note: nearly all actives have a fitted effect of over 60% in size.
# Potency is the fitted concentration of half-maximal effect.
structure (smiles),measurement,setting,value
CCCCCCCC/C=C\CCCCCCCC(=O)O,max response,[1],4.43%
N#Cc1ccc2[nH]c(O)c(-c3ccc(CN4CCOCC4)cn3)c2c1,max response,[2],-0.745%
same,outcome,[2],inactive
same,max response,[3],-0.0847%
same,max response,[4],-16.6%
same,outcome,[4],inactive
same,Potency,[5],inactive
CC1=C(CC(=O)O)c2cc(F)ccc2C1=Cc1ccc(S(C)(=O)=O)cc1,outcome,[6],inactive
same,outcome,[2],inactive
same,max response,[3],-6.44%
same,max response,[4],4%
same,Potency,[5],inactive
IC(I)I,max response,[1],9.13%
COc1ccc(C[C@H](N)C(=O)N[C@H]2[C@@H](O)[C@H](n3cnc4c(N(C)C)ncnc43)O[C@@H]2CO)cc1,Potency,[6],920 nM (active)
same,Potency,[3],1300 nM (active)
same,Potency,[1],5.17 µM (active) and 517 nM (active)
same,Potency,[4],2310 nM (active)
same,Potency,[5],1160 nM (active)
CCOc1cc2ncc(C#N)c(Nc3ccc(OCc4ccccn4)c(Cl)c3)c2cc1NC(=O)/C=C/CN(C)C,Potency,[2],1420 nM (active)
same,Potency,[3],224 nM (active)
CCCCCCCCCCCCCC[n+]1ccc(C)cc1,Potency,[1],18.4 µM (active)
C[C@]12C=CC(=O)N[C@@H]1CC[C@@H]1[C@@H]2CC[C@]2(C)[C@@H](C(=O)Nc3cc(C(F)(F)F)ccc3C(F)(F)F)CC[C@@H]12,max response,[1],5.03%
O=C(O)C1CCCN1 (stereo not given),max response,[1],3.27%
CC(=O)N[C@@H](CC(=O)N[C@@H](CCC(=O)O)C(=O)O)C(=O)O,max response,[1],-12.8%
CC(Oc1ccccc1)C(=O)N[C@@H]1C(=O)N2[C@@H]1SC(C)(C)[C@@H]2C(=O)O (stereo not given in full),max response,[1],-0.849%
CC(C)C[C@@H]1NC(=O)[C@H](CCCN)NC(=O)[C@H](C(C)C)NC(=O)[C@@H]2CCCN2C(=O)[C@@H](Cc2ccccc2)NC(=O)[C@H](CC(C)C)NC(=O)[C@H](CCCN)NC(=O)[C@H](C(C)C)NC(=O)[C@@H]2CCCN2C(=O)[C@@H](Cc2ccccc2)NC1=O (cyclo(V[Orn]L[dF]PV[Orn]L[dF]P)),Potency,[1],0.82 µM (active)
CC1=CCC2C(C)(CO)CCCC2(CO)C1CO (stereo not given),outcome,[6],inactive
same,outcome,[2],inactive
same,max response,[3],-5.9%
same,outcome,[4],inactive
same,Potency,[5],inactive
CC1(C)S[C@@H]2[C@H](NC(=O)Cc3ccccc3)C(=O)N2[C@H]1C(=O)O,max response,[1],-8.27%
CC(C)NCC1CCc2cc(CO)c([N+](=O)[O-])cc2N1 (stereo not given),max response,[1],2.46%
CCC(=O)OCC(=O)[C@@]1(OC(=O)CC)[C@H](C)C[C@H]2[C@H]3[C@H]([C@@H](O)C[C@@]21C)[C@@]1(C)C=CC(=O)C=C1C[C@H]3Cl,max response,[1],31.3%
C[C@@H]1O[C@@H](O[C@H]2[C@H](O[C@H]3CO[C@@H](O[C@H]4CC[C@@]5(C)C(CC[C@]6(C)C5CC[C@]57OC[C@@]8(CC[C@](C)(CO)CC85)[C@H](O)C[C@]76C)C4(C)C)[C@H](O[C@@H]4O[C@H](CO)[C@@H](O)[C@H](O)[C@H]4O)[C@H]3O)O[C@H](CO)[C@@H](O)[C@@H]2O)[C@H](O)[C@H](O)[C@H]1O (stereo not given in full),max response,[6],-17.3%
same,outcome,[2],inactive
same,max response,[3],-3.02%
same,max response,[4],2.44%
same,outcome,[5],inactive [at 9.27 µM]
CN1CCC(CN2c3ccccc3Sc3ccccc32)C1 (stereo not given),max response,[1],-8.09%
